Laboratory results published in the supplement of paper PMC8728848.
This is one part of a sample in which the strongest signals are shown more often than they occur.

Key:
Experiment in all cases: glycan array binding signal (z-score within array); higher = stronger binding
Conditions in all cases: glycan notation: IUPAC condensed, linker removed
[1] = biological target: Gal(b1-4)GlcNAc(b1-3)Gal(b1-4)GlcNAc(b1-6)[Gal(b1-3)]GalNAc
In short: (§1)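 Negative Z-scores can be read as non-binding. The Z-score is calculated within each array and then averaged across arrays of one protein sequence at different concentrations or buffers and across linkers. Arrays, 3228 in all, were curated from the Consortium for Functional Glycomics database and kept only where the protein sequence was available.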

[2] = biological target: Gal3S(b1-4)[Fuc(a1-3)]Glc6S
In short: as §1

Gal6P(b1-4)GlcNAc = biological target: Gal6P(b1-4)GlcNAc
In short: as §1

GalNAc(a1-3)GalNAc = biological target: GalNAc(a1-3)GalNAc
In short: as §1

GalNAc(b1-3)GalNAc = biological target: GalNAc(b1-3)GalNAc
In short: as §1

GalNAc(b1-3)GlcNAc = biological target: GalNAc(b1-3)GlcNAc
In short: as §1

[3] = biological target: GalNAc(b1-4)GlcNAc(b1-2)Man(a1-3)[GalNAc(b1-4)GlcNAc(b1-2)Man(a1-6)]Man(b1-4)GlcNAc(b1-4)GlcNAc
In short: as §1

GlcA(b1-3)GlcNAc = biological target: GlcA(b1-3)GlcNAc
In short: as §1

[4] = biological target: GlcNAc(b1-2)[GlcNAc(b1-4)]Man(a1-3)[GlcNAc(b1-4)][GlcNAc(b1-2)Man(a1-6)]Man(b1-4)GlcNAc(b1-4)GlcNAc
In short: as §1

[5] = biological target: GlcNAc(b1-3)Gal(b1-4)GlcNAc(b1-3)Gal(b1-4)GlcNAc(b1-3)Gal(b1-4)GlcNAc(b1-3)Gal(b1-4)GlcNAc(b1-2)Man(a1-3)[GlcNAc(b1-3)Gal(b1-4)GlcNAc(b1-3)Gal(b1-4)GlcNAc(b1-3)Gal(b1-4)GlcNAc(b1-3)Gal(b1-4)GlcNAc(b1-2)Man(a1-6)]Man(b1-4)GlcNAc(b1-4)[Fuc(a1-6)]GlcNAc
In short: as §1

Kdn(a2-6)Gal(b1-4)GlcNAc = biological target: Kdn(a2-6)Gal(b1-4)GlcNAc
In short: as §1

[6] = biological target: Man(a1-2)Man(a1-3)[Man(a1-2)Man(a1-6)]Man
In short: as §1

[7] = biological target: Man(a1-2)Man(a1-6)[Man(a1-3)]Man(a1-6)[Man(a1-2)Man(a1-2)Man(a1-3)]Man(b1-4)GlcNAc(b1-4)GlcNAc
In short: as §1

[8] = biological target: Neu5Ac(a2-3)Gal(b1-3)GalNAc(b1-3)Gal(a1-4)Gal(b1-4)Glc
In short: as §1

[9] = biological target: Neu5Ac(a2-3)Gal(b1-4)GlcNAc(b1-2)Man
In short: as §1

[10] = biological target: Neu5Ac(a2-3)Gal(b1-4)GlcNAc(b1-3)Gal(b1-4)GlcNAc(b1-3)[Neu5Ac(a2-3)Gal(b1-4)GlcNAc(b1-3)Gal(b1-4)GlcNAc(b1-6)]GalNAc
In short: as §1

[11] = biological target: Neu5Ac(a2-3)Gal(b1-4)GlcNAc(b1-3)Gal(b1-4)GlcNAc(b1-6)[Gal(b1-3)]GalNAc
In short: as §1

[12] = biological target: Neu5Ac(a2-3)Gal(b1-4)GlcNAc6S
In short: as §1

[13] = biological target: Neu5Ac(a2-3)Gal6S(b1-4)GlcNAc
In short: as §1

Neu5Ac(a2-3)GalNAc = biological target: Neu5Ac(a2-3)GalNAc
In short: as §1

[14] = biological target: Neu5Ac(a2-6)Gal(b1-3)GlcNAc(b1-3)[Gal(b1-4)GlcNAc(b1-6)]Gal(b1-4)Glc
In short: as §1

[15] = biological target: Neu5Ac(a2-6)Gal(b1-4)GlcNAc(b1-2)[Neu5Ac(a2-6)Gal(b1-4)GlcNAc(b1-4)]Man(a1-3)[GlcNAc(b1-4)][Neu5Ac(a2-6)Gal(b1-4)GlcNAc(b1-4)Man(a1-6)]Man(b1-4)GlcNAc(b1-4)GlcNAc
In short: as §1

[16] = biological target: Neu5Ac(a2-6)Gal(b1-4)GlcNAc(b1-2)[Neu5Ac(a2-6)Gal(b1-4)GlcNAc(b1-6)]Man(a1-6)[Neu5Ac(a2-6)Gal(b1-4)GlcNAc(b1-2)Man(a1-3)][GlcNAc(b1-4)]Man(b1-4)GlcNAc(b1-4)GlcNAc
In short: as §1

[17] = biological target: Neu5Ac(a2-6)Gal(b1-4)GlcNAc(b1-3)Gal(b1-3)GlcNAc
In short: as §1

[18] = biological target: Neu5Ac(a2-8)Neu5Ac(a2-3)Gal(b1-3)GalNAc(b1-4)[Neu5Ac(a2-8)Neu5Ac(a2-3)]Gal(b1-4)Glc
In short: as §1

[19] = biological target: Neu5Gc(a2-3)Gal(b1-3)[Fuc(a1-4)]GlcNAc
In short: as §1

B1: AntigenI/IIA3VP1 (Streptococcus mutans), C9E3B4 (protein)
chain: AANEADYQAKLTAYQTELARVQKANADAKAAYEAAVAANNAANAALTAENTAIKKRNADAKADYEAKLAKYQADLAKYQKDLADYPVKLKAYEDEQASIKAALAELEKHKNEDGNLTEPSAQNLVYDLEPNANLSLTTDGKFLKASAVDDAFSKSTSKAKYDQKILQLDDLDITNLEQSNDVASSMELYGNFGDKAGWSTTVSNNSQVKWGSVLLERGQSATATYTNLQNSYYNGKKISKIVYKYTVDPKSKFQGQKVWLGIFTDPTLGVFASAYTGQVEKNTSIFIKNEFTFYDEDGKPINFDNALLSVASLNREHNSIEMAKDYSGKFVKISGSSIGEKNGMIYATDTLNFKQGEGGSRWTMYKNSQAGSGWDSSDAPNSWYGAGAIKMSGPNNYVTVGATSATNVMPVSDMPVVPGKDNTDGKKPNIWYSLNGKIRAVNVPKVTKEKPTPPVKPTAPTKPTYETEKPLKPAPVAPNYEKEPTPPTRLEHHHHHH
Question: B1 was tested. Which “glycan array binding signal (z-score)” value [1] did it give?
Answer: -0.398

Question: And the “glycan array binding signal (z-score)” value [2]?
Answer: 3.68

Question: And the “glycan array binding signal (z-score)” value (Gal6P(b1-4)GlcNAc)?
Answer: -1.28

Question: What about the “glycan array binding signal (z-score)” value (GalNAc(a1-3)GalNAc) of the same binder?
Answer: 0.327

Question: And the “glycan array binding signal (z-score)” value (GalNAc(b1-3)GalNAc)?
Answer: 1.37

Question: What about the “glycan array binding signal (z-score)” value (GalNAc(b1-3)GlcNAc) of the same binder?
Answer: -0.475

Question: And the “glycan array binding signal (z-score)” value [3]?
Answer: -0.868

Question: What about the “glycan array binding signal (z-score)” value (GlcA(b1-3)GlcNAc) of the same binder?
Answer: -0.575

Question: And the “glycan array binding signal (z-score)” value [4]?
Answer: -1.35

Question: And the “glycan array binding signal (z-score)” value [5]?
Answer: 3.23

Question: What about the “glycan array binding signal (z-score)” value (Kdn(a2-6)Gal(b1-4)GlcNAc) of the same binder?
Answer: -1.05

Question: What about the “glycan array binding signal (z-score)” value [6] of the same binder?
Answer: -0.805

Question: And the “glycan array binding signal (z-score)” value [7]?
Answer: 0.975

Question: And the “glycan array binding signal (z-score)” value [8]?
Answer: 0.492

Question: And the “glycan array binding signal (z-score)” value [9]?
Answer: 0.921

Question: And the “glycan array binding signal (z-score)” value [10]?
Answer: 0.324

Question: And the “glycan array binding signal (z-score)” value [11]?
Answer: -0.29

Question: And the “glycan array binding signal (z-score)” value [12]?
Answer: -0.627

Question: And the “glycan array binding signal (z-score)” value [13]?
Answer: -0.68

Question: What about the “glycan array binding signal (z-score)” value (Neu5Ac(a2-3)GalNAc) of the same binder?
Answer: -1.05

Question: What about the “glycan array binding signal (z-score)” value [14] of the same binder?
Answer: 0.439

Question: And the “glycan array binding signal (z-score)” value [15]?
Answer: 1.05

Question: What about the “glycan array binding signal (z-score)” value [16] of the same binder?
Answer: 0.993

Question: What about the “glycan array binding signal (z-score)” value [17] of the same binder?
Answer: -1.1

Question: What about the “glycan array binding signal (z-score)” value [18] of the same binder?
Answer: -0.035

Question: What about the “glycan array binding signal (z-score)” value [19] of the same binder?
Answer: -0.885
